This is a sample that favours compounds with a hit; in the whole collection about 22% have one here.
CYP2C19 act – activators of human cytochrome P450 2C19. activation factor at 5 µM. P33261. recombinant CYP2C19, luciferin-H EGE luminescence; active compounds read high; 0 = fully inhibited enzyme, 1 = untreated enzyme. 96,000 tested, under 10 active;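 active means activation factor of at least 2 at 5 µM in the primary screen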;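 further: 0 = wells with 2.5 mM tranylcypromine and 1 = vehicle-only wells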
CYP2C19 inh – inhibitors of human CYP2C19. hit rate 21% among 96,000. CYP2C19 Supersomes, luciferin-H EGE luminescence, 30 min. P33261. inhibition, % at 5 µM. AID 778;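 active means CYP2C19 inhibition above a set limit at 5 µM in the primary screen, cut at about 50% in these data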;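 further: plate controls were negative control wells for no effect and 2.5 mM tranylcypromine positive control for full effect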
F-actin modifier – alters cytoskeleton assembly in HUVEC cells. hit rate 0.18% among 91,000. HUVEC TNFa F-actin phalloidin imaging, high content. inhibition, % at 2 µM;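 active means inhibition above the batch mean plus 3 SD and confirmed as a hit by visual image inspection, cut at about 30% in these data, passing the limit was not always enough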
CYP2C9 activ – CYP2C9 (human) activation; P11712; recombinant CYP2C9, luciferin-H conversion, luminescence; active compounds read high; factor 1 = untreated enzyme, 0 = blocked; activation factor at 5 µM; hit rate 1.4% among 96,000;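 active means activation factor of 2 or more for CYP2C9 at a 5 µM dose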;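 further: 0 = sulfaphenazole-blocked wells and 1 = vehicle-only wells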
Target sequence (P11712 whole entry, looked up): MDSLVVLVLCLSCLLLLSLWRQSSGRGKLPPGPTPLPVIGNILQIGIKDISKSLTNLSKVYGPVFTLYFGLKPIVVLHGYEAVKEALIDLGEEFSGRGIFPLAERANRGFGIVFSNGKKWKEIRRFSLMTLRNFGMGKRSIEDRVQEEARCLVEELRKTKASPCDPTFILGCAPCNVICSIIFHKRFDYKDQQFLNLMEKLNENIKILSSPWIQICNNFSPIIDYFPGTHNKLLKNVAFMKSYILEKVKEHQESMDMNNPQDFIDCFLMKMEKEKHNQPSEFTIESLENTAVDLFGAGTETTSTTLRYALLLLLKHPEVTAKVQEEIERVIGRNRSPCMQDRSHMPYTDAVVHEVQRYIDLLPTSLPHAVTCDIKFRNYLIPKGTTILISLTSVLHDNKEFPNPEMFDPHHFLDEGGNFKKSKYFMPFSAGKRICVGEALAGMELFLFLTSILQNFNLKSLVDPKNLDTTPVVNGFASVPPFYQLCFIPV
CYP2C9 inh – inhibitors of human CYP2C9 | P11712 | CYP2C9 Supersomes, luciferin-H conversion, luminescence | inhibition, % at 5 µM | hit rate 20% among 96,000 | AID 777;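 active means blocking of liver enzyme CYP2C9 beyond about 50% at 5 µM, limit read from the data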
E-sel TNF inh – TNF alpha driven E-selectin expression inhibition | hit rate 0.71% among 120,000 | inhibition, % at 2 µM | HUVEC TNFa-induced E-selectin immunofluorescence, high content | AID 1246;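 active means inhibition above the batch mean plus 3 SD, and confirmed as a hit on visual image review, cut at about 43% in these data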;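 further: 0% = TNF-stimulated DMSO wells and 100% = unstimulated control wells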
The depositor's hits bear a star; x = no result shown.

SMILES	CYP2C19 act	CYP2C19 inh	F-actin modifier	CYP2C9 activ	CYP2C9 inh	E-sel TNF inh
COc1ccccc1N1CCN(Cc2ccc(OC)c(OC)c2OC)CC1	1	4	4	1.5	-50	x
O=C(Oc1ccc(-c2cnc3ccccc3n2)cc1)c1cccc([N+](=O)[O-])c1	0.3	67*	19	0.9	15	3
CCOc1ccc(N2CCc3c(C)nc(SC)nc32)cc1	x	x	x	x	x	-15
O=C(CCCCn1c(=S)[nH]c2ccsc2c1=O)NCc1ccc2c(c1)OCO2	x	x	x	x	x	-28
CCOC(=O)N1CCC(N2Cc3cccc(C(=O)Nc4ccc(OC)c(OC)c4)c3C2=O)CC1	0.3	70*	10	0.1	95*	x
CC(C)c1cc(=O)oc2c3c4c(cc12)CCCN4CCC3	0.1	87*	x	0.9	13	-59
CN1CCCN(C(=O)c2cc(=O)[nH]c3ccccc23)c2nc3ccccc3nc21	0.7	26	10	0.8	23	-4
O=C(Nc1nc2ccccc2[nH]1)c1ccccc1F	0	95*	-23	0.2	81*	x
Cc1oc(C(=O)Nc2ccc(C(=O)O)cc2)cc1COc1ccccc1	0.8	19	x	1.1	-11	-17
Nc1ccccc1-c1nc2ccccc2[nH]1	0.5	47	-4	0.4	56*	6
O=C(Cn1nc(-c2cccc([N+](=O)[O-])c2)c2ccccc2c1=O)Nc1cccnc1	1	0	-8	0.2	75*	-47
Cc1ccccc1NCc1ccccc1O	0.4	59*	8	0.8	25	-3
COc1ccc(CCNC(=O)Cn2c(=O)n(Cc3ccco3)c(=O)c3ccc(Cl)cc32)cc1OC	0.6	35	x	0.6	42	-29
COc1cc(C2NC(=O)NC(C)=C2C(=O)OC2CCCC(C)C2)ccc1O (stereo not drawn)	0.9	9	9	0.8	16	x
CC1(C)CC(=O)C2=C(C1)c1c(ccc3ccccc13)NC2c1ccco1 (stereo not drawn)	0.8	20	2	0.8	16	1
COc1ccccc1-n1c(SCC(=O)Nc2cccc(C)c2)nc2c(c1=O)SCC2	0.2	83*	5	0.3	74*	-7
NC(=O)NOCc1ccccc1	x	x	x	x	x	68*
COc1ccc2c(CCNC(=O)c3ccco3)c[nH]c2c1	0.2	79*	-14	0.6	39	x
CCCCSc1nnc(-c2ccccc2N)c(=O)[nH]1	1	3	31	0.8	21	x
CC(=O)C1=C(C)NC(SCC(N)=O)=C(C#N)C1c1cccnc1 (stereo not drawn)	1	4	-8	1	4	x
Cc1[nH]c2ccccc2c1C(=O)CN1CCSCC1	0.2	77*	19	0.6	35	-10
CC(C)CNC(=S)N1CCC(NC(=O)C23CC4CC(CC(C4)C2)C3)CC1	x	x	5	x	x	9
COc1cc(C)nc(OCCNC(=O)COc2ccc(Cl)cc2C)n1	0.3	73*	4	0.5	46	-2
Cc1[nH]cnc1CSCCN	1.1	-6	21	0.3	74*	x
Cc1cc(Nc2ccccc2)nn1C(=O)c1ccc(Cl)cc1	1.1	-10	x	0.5	55*	23
SMILES	CYP2C19 act	CYP2C19 inh	F-actin modifier	CYP2C9 activ	CYP2C9 inh	E-sel TNF inh
Clc1cccc(C[n+]2cc(-c3ccccc3)n3c2CCC3)c1	x	x	x	x	x	-18
COCCn1c(SCC(=O)Nc2nc(C)c(Cl)cc2Cl)nc2ccccc21	0	96*	5	0.8	22	-13
C=CCc1ccc(OCCOCCN(C)C)c(OC)c1	0.9	9	7	1	4	-25
COc1ccc(C(=O)Nc2nnc(C(F)(F)F)s2)cc1	0.9	6	-21	0.3	75*	-15
COc1cc(-c2nc3ccccn3c2NCC2CCCO2)ccc1O (stereo not drawn)	1	0	-17	1	0	6
COc1ccc(OCc2n[nH]c(=S)o2)cc1	0.9	14	22	0.1	89*	28
CN(CC(=O)Nc1ccc(C#N)cc1)Cc1ccc(Cl)cc1	0.1	89*	x	0.2	75*	-12
CN(C)C(CNS(=O)(=O)c1ccc(Br)cc1)c1cccnc1 (stereo not drawn)	x	x	-28	x	x	22
COC(=O)Cc1cc(=O)n(-c2nc3ccccc3[nH]2)[nH]1	x	x	0	x	x	5
S=C(c1ccc2c(c1)OCO2)N1CCCCC1	0.1	94*	x	0.6	38	-1
CC1(C)Cc2c(C#N)c(N)n(-c3ccccc3)c(=O)c2CO1	1	-2	x	0.9	9	x
CCC(c1nnnn1C(C)(C)C)N(Cc1cccs1)Cc1cc2cc(C)c(C)cc2n2nnnc12 (stereo not drawn)	x	x	0	x	x	12
COc1ccccc1OCC(=O)Nc1cccc(N(C)S(C)(=O)=O)c1	0.2	83*	14	0.5	47	-2
Cc1ccc(-c2nc(CSCC(=O)NCCN3CCN(Cc4ccccc4)CC3)c(C)o2)cc1	0.8	18	-8	0.8	16	-18
O=C(Nc1cccc(NC(=O)C2CC3CCCC(C2)C3=O)n1)C1CC2CCCC(C1)C2=O (stereo not drawn)	1.1	-6	x	1	-5	9
O=C(NCCN1CCOCC1)c1cn(-c2ccccc2)nc1-c1cccs1	0.9	10	x	1	5	-27
CCOC(=O)C(Oc1ccc(=O)n(-c2ccccc2)n1)C(C)=O (stereo not drawn)	0.4	56*	-13	1	-2	-2
O=C(c1ccc(F)c(S(=O)(=O)N2CCOCC2)c1)N(c1ccccc1)c1ccccn1	x	x	x	x	x	-4
CC(NC(=O)C12CC3CC(C1)CC(n1cncn1)(C3)C2)C12CC3CC(CC(C3)C1)C2 (stereo not drawn)	0.3	68*	-18	0.3	72*	14
O=C(NCc1cccs1)C1CCCN(S(=O)(=O)c2ccc3c(c2)OCO3)C1 (stereo not drawn)	0.9	14	-2	2.1*	-110	x
CC(=O)Nc1c(O)nc(SCC(=O)Nc2nnc(CC(C)C)s2)[nH]c1=O	x	x	15	x	x	-3
O=[N+]([O-])c1ccccc1Oc1ccccc1Cl	x	x	x	x	x	-1
O=C1c2ccccc2C(=O)C1c1ccncc1	0.5	49	6	0.1	91*	-6
CCCOc1ccc(C(CC(=O)O)NS(=O)(=O)c2ccc(NC(C)=O)cc2)cc1 (stereo not drawn)	1.1	-14	14	1.1	-6	x
Cc1nc(SCc2nc3ccccc3[nH]2)c2oc3ccccc3c2n1	0.7	32	-14	0.1	91*	6
CCCCN(CC)S(=O)(=O)N1CCC(C(=O)NCc2ccc(F)cc2)CC1	0.4	58*	3	0.5	47	40
